Data on nine compounds can be found in PubChem BioAssay (NCI).

Test systems include SR leukemia; RPMI-8226 leukemia; OVCAR-8 ovarian; OVCAR-5 ovarian; OVCAR-4 ovarian; SK-OV-3 ovarian; HS 578T breast; NCI/ADR-RES ovarian; T-47D breast; BT-549 breast; MDA-MB-435 melanoma; SW-620 colon; HCT-116 colon; HCC-2998 colon; KM12 colon; MCF7 breast; OVCAR-3 ovarian; IGROV1 ovarian.
Holding throughout (assay): NCI-60 one-dose screen, 48 h (100 = growth as untreated, 0 = no growth, -100 = all killed)
Settings in all cases: 10 µM unless noted

The panel holds about 83,000 compounds, 20% with a hit somewhere; the sample as a whole holds those more often.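 How to read the values: 0–100, growth inhibition (40 = 60% inhibited); 0, no net growth; -100 to 0, cell death (-40 = 40% of starting cells died; -100 = all dead).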 A number with no mark means an inactive call. Calls of active or inactive are those of the source. The calls were made as follows: active = growth percent below 10; inactive = the rest.

With `O=C1/C(=C/c2ccc([N+](=O)[O-])cc2)SC(=Nc2ccccc2)N1Nc1ccccc1`, the growth in the assay with SR leukemia was 0.29% (active); in the assay with RPMI-8226 leukemia, 42.7%; in the assay on OVCAR-8 ovarian, 50%; in the assay on OVCAR-5 ovarian, 75.8%; with OVCAR-4 ovarian, 52.9%; in the assay on SK-OV-3 ovarian it was 102%. Also, the growth with HS 578T breast is 79.1%; in the assay with NCI/ADR-RES ovarian it was 45.8%; with T-47D breast, 56.2%; in the assay on BT-549 breast, 95.6%; in the assay on MDA-MB-435 melanoma, 71.1%; in the assay on SW-620 colon, 43.2%. In addition, the growth with HCT-116 colon was 26.9%; in the assay on HCC-2998 colon it was 85.3%; in the assay with KM12 colon, 77.5%.

Regarding `CC(C)c1nn(-c2ccccc2)c(N2CCCCC2)c1/C=N/NC(N)=S`, the growth with SR leukemia was 88.8%; in the assay with RPMI-8226 leukemia, 78.2%; in the assay on OVCAR-8 ovarian, 97.1%; in the assay with OVCAR-5 ovarian, 98.7%; with OVCAR-4 ovarian, 72.4%; in the assay on SK-OV-3 ovarian, 106%. For the same compound, the growth in the assay on HS 578T breast was 103%; in the assay on NCI/ADR-RES ovarian it was 86.9%; in the assay on T-47D breast it was 66.8%; in the assay on BT-549 breast, 85.2%; with MDA-MB-435 melanoma it was 97.5%; in the assay on SW-620 colon, 101%. Moreover, the growth in the assay on MCF7 breast is 75.7%; with HCT-116 colon, 79.1%; in the assay with HCC-2998 colon, 105%; in the assay on KM12 colon it was 103%.

In the case of `Cc1ccc(-c2cc3nc(C(Cl)Cl)nc(-c4ccccc4)n3n2)cc1`, the growth with SR leukemia was 85.3%; in the assay on RPMI-8226 leukemia, 82.5%; in the assay with OVCAR-8 ovarian, 92.9%; in the assay with OVCAR-5 ovarian it was 103%; with OVCAR-4 ovarian, 103%; in the assay with SK-OV-3 ovarian, 97.9%. Besides, the growth is 109% in the assay with HS 578T breast; 79.5% with NCI/ADR-RES ovarian; 90.4% in the assay on T-47D breast; 95.8% in the assay with BT-549 breast; 91.5% with MDA-MB-435 melanoma; 79.5% in the assay with SW-620 colon. Besides, the growth in the assay with MCF7 breast is 64.1%; with HCT-116 colon, 82.2%; in the assay on HCC-2998 colon, 65.3%; in the assay on KM12 colon it was 65.8%.

For `O=C(CCCCCCN1CC(=O)N2[C@@H](c3cccc(Br)c3)c3[nH]c4ccccc4c3C[C@H]2C1=O)NO`, the growth in the assay with SR leukemia was 37.4%; in the assay on RPMI-8226 leukemia, 13.4%; in the assay on OVCAR-8 ovarian it was 24.9%; with OVCAR-5 ovarian, 29%; with OVCAR-4 ovarian, 48.9%; with SK-OV-3 ovarian it was 13.9%. The growth in the assay on OVCAR-3 ovarian was 6.19% (active); in the assay on HS 578T breast, 61.4%; in the assay with NCI/ADR-RES ovarian, 91.9%; in the assay on T-47D breast, 17.2%; in the assay on BT-549 breast, 57.9%; in the assay on MDA-MB-435 melanoma, 14%. Further, the growth in the assay with SW-620 colon is 15%; in the assay on MCF7 breast, 21.4%; with HCT-116 colon, 8.35% (active); with HCC-2998 colon, 41.6%; in the assay on KM12 colon, 28.4%.

Turning to `O=C1c2c(c3c4cc(Br)ccc4[nH]c3c3ccc4ccccc4c23)C(=O)N1CCN1CCNCC1`, the growth with SR leukemia is -14.3% (active); in the assay on RPMI-8226 leukemia, -9.87% (active); in the assay on OVCAR-8 ovarian it was 57.3%; with OVCAR-5 ovarian, 113%; with OVCAR-4 ovarian, 103%; in the assay with SK-OV-3 ovarian it was 93.6%. Moreover, the growth is 115% with HS 578T breast; 69.5% in the assay with NCI/ADR-RES ovarian; 61.8% in the assay on T-47D breast; 87.6% with BT-549 breast; 92.5% in the assay with MDA-MB-435 melanoma; -58.4% (active) in the assay on SW-620 colon. In addition, the growth was -73.7% (active) with MCF7 breast, 11.2% in the assay with HCT-116 colon and 88.6% in the assay on KM12 colon.

As to `O=C(COc1cccc2cccnc12)Nc1ccc(C(=O)/C=C/c2ccc(Cl)cc2)cc1`, the growth was 61.1% in the assay on SR leukemia; 7.02% (active) in the assay on RPMI-8226 leukemia; 94.4% in the assay on OVCAR-8 ovarian; 105% in the assay on OVCAR-5 ovarian; 92% in the assay with OVCAR-4 ovarian; 105% in the assay on SK-OV-3 ovarian. Further, the growth is 100% in the assay with OVCAR-3 ovarian; 98.8% in the assay on HS 578T breast; 79.2% with NCI/ADR-RES ovarian; 74.8% in the assay with T-47D breast; 87.9% in the assay on BT-549 breast; 92.6% with MDA-MB-435 melanoma. Moreover, the growth in the assay with SW-620 colon was 93.6%; in the assay with HCT-116 colon it was 5.25% (active); in the assay with HCC-2998 colon, 102%; with KM12 colon, 86.5%.

On to `C#C[C@]1(O)CC[C@H]2[C@@H]3CC=C4c5sc(Nc6cc(Cl)ccn6)nc5CC[C@]4(C)[C@H]3CC[C@@]21C`, for which the growth with SR leukemia was 4.56% (active); with RPMI-8226 leukemia, -22.9% (active); with OVCAR-8 ovarian, 48.7%; in the assay on OVCAR-5 ovarian it was 47.5%; in the assay with OVCAR-4 ovarian it was 68.1%; in the assay with SK-OV-3 ovarian it was -1.88% (active). Further, the growth was -3.53% (active) in the assay with HS 578T breast; 34.7% in the assay with NCI/ADR-RES ovarian; 36.6% in the assay on T-47D breast; 20% with BT-549 breast; -61.6% (active) in the assay with MDA-MB-435 melanoma; -1.44% (active) in the assay on SW-620 colon. Moreover, the growth was 14.4% with HCT-116 colon, 39.8% in the assay on HCC-2998 colon and -0.602% (active) with KM12 colon.

Turning to `Cn1ccnc1C(=O)/C=C/c1ccc(C(=O)Nc2ccc(NC(=O)CCNC(=O)c3csc(Br)n3)cc2)cc1`, the growth with SR leukemia was 12.5%; with RPMI-8226 leukemia, 14.5%; in the assay on OVCAR-8 ovarian, 63.9%; in the assay on OVCAR-5 ovarian it was 78.8%; with OVCAR-4 ovarian, 64.1%; in the assay with SK-OV-3 ovarian it was 100%. For the same compound, the growth is 15.5% with OVCAR-3 ovarian; 95.5% with HS 578T breast; 60.9% with NCI/ADR-RES ovarian; 58.9% in the assay on T-47D breast; 65.4% in the assay on BT-549 breast; 44.2% with MDA-MB-435 melanoma. Further, the growth with SW-620 colon is 14.1%; in the assay with MCF7 breast, 17.7%; in the assay with HCT-116 colon it was 20.5%; in the assay on HCC-2998 colon, 106%; in the assay with KM12 colon, 33.3%.

`COc1ccc(NC2=C(Cl)C(=O)C(C)=C(C)C2=O)cc1`: the growth was 20.6% in the assay on SR leukemia; 68.8% in the assay with RPMI-8226 leukemia; 51.8% in the assay on OVCAR-8 ovarian; 103% with OVCAR-5 ovarian; -98.7% (active) in the assay with OVCAR-4 ovarian; -49.1% (active) in the assay with IGROV1 ovarian. Besides, the growth in the assay with OVCAR-3 ovarian was 101%; with HS 578T breast, 95.1%; in the assay on NCI/ADR-RES ovarian, 93.9%; with T-47D breast it was -2.17% (active); in the assay with BT-549 breast, 110%; in the assay on MDA-MB-435 melanoma, 106%. For the same compound, the growth was 94.3% in the assay with SW-620 colon; 75.9% with MCF7 breast; 63.4% in the assay on HCT-116 colon; 101% with HCC-2998 colon; 72.3% in the assay on KM12 colon.
